Potency and affinity values are given separately. Calls of active or inactive are those of the source.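 How the source made its calls: active means cell killing whose fitted half-effect concentration is at most twice the top valid dose tested; inconclusive means flat curve with 30 to 70% killing, or a poor fit; inactive means effect in the rising direction, plus the rest.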

The experiment can be described thus: viability loss in A549 lung cells – cell-based, ATP luminescence, cherry-pick, set 2, cytotoxicity control, dose response (AID 1053124). The settings on record: ATP luminescence (CellTiter-Glo), 72 h; series mostly up to 26 µM. Background: Cellular ATP, detected with luciferase, serves as a proxy for viable cell number.
`COC(=O)C1=CN(C)C=C(C(=O)OC)C1c1ccccc1Cl`: the molecule was classed as inactive. With `Cn1nc(-c2ccc(Cl)cc2)c2cc(C(=O)N3CCN(c4ccccc4)CC3)sc21` the entry was “inactive”; with `O=C(c1ccc(F)cc1)C1CCN(C(=O)Nc2ccccc2Cl)CC1`, “inactive”; with `O=[N+]([O-])c1cccc(-c2n[nH]c(=S)n2-c2ccc(Br)cc2)c1`, “inactive”. Regarding `N#CC1=C(N)OC2=C(C(=O)CCC2)C1c1cc2c(cc1Br)OCO2` (centres undefined), the call was inactive. The entry for `O=c1oc2c(CN3CCN(CCO)CC3)c(O)ccc2cc1-c1ccccn1` is “inactive”; for `Cc1cccn2c(=O)c3cc(C(N)=S)c(=N)n(CCCOC(C)C)c3nc12` it is “inactive”. For `O=C(c1cccc(Cl)c1)N1CCC(=O)N(C(COCc2ccccc2)Cc2ccccc2)CC1` (centres undefined), the outcome was inactive. With `COc1ccccc1NS(=O)(=O)c1cc(NC(=O)CCNC(C)=O)ccc1C`, the call was inactive. With `Cc1ccc(S(=O)(=O)Nc2ccc(Nc3ccccc3)cc2)cc1` the entry was “inactive”; with `COc1ccccc1/C=N/Nc1nc(C)cc(=O)[nH]1`, “inactive”.

As to `CCC(C)n1c(=N)c(C#N)cc2c(=O)n3cc(C)ccc3nc21` (centres undefined), the molecule was called inactive. With `CC1CC(C)CN(CCCNC(=O)CCC(=O)N2CC(C)Oc3ccccc32)C1` (centres undefined) the entry was “inactive”; with `Cc1ccc(-c2nc3ccsc3c(=O)[nH]2)cc1`, “inactive”; with `S=c1[nH]c2ccc(Cc3ccc4[nH]c(=S)[nH]c4c3)cc2[nH]1`, “inactive”. For the molecule `CCOC(=O)c1cc(-c2ccccc2)sc1NC(=O)CSc1nnc(N)s1`, the result was inactive.

On to `Cc1cccn2c(=O)c3cc(C(=O)NCC4CCCO4)c(=N)n(CC4CCCO4)c3nc12` (centres undefined), for which the molecule was classed as inactive.

With `N#Cc1ccc(OCC(=O)OCC(=O)N2CCc3ccccc32)cc1`, the outcome was inactive. The entry for `CCOC(=O)c1c2ccc(OCC(=O)NN)cc2n2ccccc12` is “inactive”. Turning to `COc1ccc(CNC(=O)c2sc(=O)n(Cc3ccc(C)cc3)c2C)cc1OC`, the molecule was classed as inactive.

Consider `Cn1cnc(S(=O)(=O)Nc2ccc(OC(F)(F)F)cc2)c1`, for which the result was inactive. As for `CCNC(=O)c1cc2c(=O)n3cccc(C)c3nc2n(Cc2ccc(C)cc2)c1=N`, the molecule was called inactive. In the case of `Cc1nc2ccc(S(=O)(=O)Nc3ccc(-c4nc5cccnc5s4)cc3)cc2s1`, the outcome was inactive.

For the molecule `CSc1ccc(Cn2c(C)c(C(=O)NCCC#N)sc2=O)cc1`, the call was inactive.

As to `CCOc1ccc2nc(NCCCNS(=O)(=O)c3ccc(C)cc3)c(C#N)cc2c1`, the result was inactive. With `Cc1cc(-c2nc3cccnc3s2)ccc1NS(=O)(=O)c1cccs1` the entry was “inactive”. The entry for `CC(C)CCN(CCC(C)C)CC(O)Cn1c2ccccc2c(=O)c2ccccc21` (centres undefined) is “inactive”; for `CCCCN(CCCC)CC(O)Cn1c2ccccc2c(=O)c2ccccc21` (centres undefined) it is “inactive”; for `Cc1ccc(S(=O)(=O)CCC(=O)OCC(=O)Nc2cccc(S(=O)(=O)N3CCCCC3)c2)cc1` it is “inactive”.

Take `CC(C)N1CCc2c(sc(NC(=O)Cc3ccccc3)c2C#N)C1`: the call was inactive. With `COc1ccc(C2C3=C(CC(C)(C)CC3=O)N(C)C3=C2C(=O)CC(C)(C)C3)cc1`, the molecule was classed as inactive. With `CN1CCc2c(sc(NC(=O)C3CCCCC3)c2C(N)=O)C1`, the call was inactive. The entry for `COc1c(Cl)cc(-c2noc(C)c2C(=O)NCc2ccc3c(c2)OCO3)cc1Cl` is “inactive”; for `COCCn1c(=N)c(S(=O)(=O)c2ccc(F)cc2)cc2c(=O)n3ccccc3nc21` it is “inactive”; for `CCCOc1ccccc1/C=C1\SC(N)=NC1=O` it is “inactive”. With `COc1cccc2c(=O)c3c(cnn3C)n(C)c12` the entry was “inactive”; with `Cc1cc(C)nc(SCC(=O)Nc2ccc(S(=O)(=O)Nc3onc(C)c3C)cc2)n1`, “inactive”; with `C=Cc1ccc(Cn2c(C)c(C(=O)NCc3cccc(C)c3)sc2=O)cc1`, “inactive”.

As for `COCCCOc1cc(NCc2ccccc2)c2ncn(C(C)C)c2c1`, the molecule was called inactive.

The values are drawn from PubChem BioAssay AID1053124 (Broad Institute, 2014).
